The record followed here is ChEMBL document CHEMBL1961873, “Compounds: GSK PKIS; Assays: Nanosyn kinase panel” (2012).

SMILES strings stand for the structures.

Assay [1] concerns the target Fibroblast growth factor receptor 4 (Homo sapiens) (UniProt P22455). The settings on record: at 1 µM.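 Also: reported figure is the averaged percent inhibition of FGFR4, from the GSK PKIS kinase screening panel.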
In assay [2] the target is Tyrosine-protein kinase Fgr (Homo sapiens) (UniProt P09769). The settings on record: at 0.1 µM.
The target is the same in assay [3]. The settings on record: at 1 µM.
Assay [4] concerns the target Vascular endothelial growth factor receptor 1 (Homo sapiens) (UniProt P17948). The settings on record: at 0.1 µM.
The target is the same in assay [5]. The settings on record: at 1 µM.
Assay [6] has as its target Receptor-type tyrosine-protein kinase FLT3 (Homo sapiens) (UniProt P36888). The note with it: at 0.1 µM.
Assay [7] shares this target. The settings on record: at 1 µM.
The subject of assay [8] is T1, Receptor-type tyrosine-protein kinase FLT3 (Homo sapiens), P36888 [D835Y].
T1 sequence (whole entry): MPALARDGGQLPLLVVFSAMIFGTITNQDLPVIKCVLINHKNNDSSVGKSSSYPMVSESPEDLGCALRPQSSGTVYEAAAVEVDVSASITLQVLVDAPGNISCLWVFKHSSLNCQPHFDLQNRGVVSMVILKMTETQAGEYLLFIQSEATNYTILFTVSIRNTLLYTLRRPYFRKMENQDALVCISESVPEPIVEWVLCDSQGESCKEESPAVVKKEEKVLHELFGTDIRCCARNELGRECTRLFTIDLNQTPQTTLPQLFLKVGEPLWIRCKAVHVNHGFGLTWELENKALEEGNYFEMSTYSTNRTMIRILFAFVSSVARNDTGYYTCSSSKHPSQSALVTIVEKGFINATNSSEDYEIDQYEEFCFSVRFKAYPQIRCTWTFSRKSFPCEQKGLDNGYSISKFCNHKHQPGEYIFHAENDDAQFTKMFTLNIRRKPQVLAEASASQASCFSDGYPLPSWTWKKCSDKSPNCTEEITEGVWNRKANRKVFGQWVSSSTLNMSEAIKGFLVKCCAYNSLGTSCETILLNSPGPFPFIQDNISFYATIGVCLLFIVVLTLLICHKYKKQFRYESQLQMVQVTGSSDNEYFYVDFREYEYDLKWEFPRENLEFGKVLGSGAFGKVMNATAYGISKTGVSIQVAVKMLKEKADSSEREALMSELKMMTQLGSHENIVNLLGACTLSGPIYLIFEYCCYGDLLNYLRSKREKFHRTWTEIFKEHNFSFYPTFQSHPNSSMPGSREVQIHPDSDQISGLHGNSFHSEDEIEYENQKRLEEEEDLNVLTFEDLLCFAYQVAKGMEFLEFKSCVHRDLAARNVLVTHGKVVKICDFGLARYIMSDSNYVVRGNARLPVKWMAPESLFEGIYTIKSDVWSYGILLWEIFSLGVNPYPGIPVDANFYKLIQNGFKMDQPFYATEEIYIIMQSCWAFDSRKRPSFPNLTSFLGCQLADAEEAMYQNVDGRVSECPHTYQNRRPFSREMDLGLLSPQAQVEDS
The settings on record: at 0.1 µM.

Assay [9] addresses Non-receptor tyrosine-protein kinase TYK2 (Homo sapiens) (UniProt P29597). The settings on record: at 1 µM.
The target of assay [10] is T2, Tyrosine-protein kinase receptor TYRO3 (Homo sapiens) (UniProt Q06418).
T2 sequence (whole entry): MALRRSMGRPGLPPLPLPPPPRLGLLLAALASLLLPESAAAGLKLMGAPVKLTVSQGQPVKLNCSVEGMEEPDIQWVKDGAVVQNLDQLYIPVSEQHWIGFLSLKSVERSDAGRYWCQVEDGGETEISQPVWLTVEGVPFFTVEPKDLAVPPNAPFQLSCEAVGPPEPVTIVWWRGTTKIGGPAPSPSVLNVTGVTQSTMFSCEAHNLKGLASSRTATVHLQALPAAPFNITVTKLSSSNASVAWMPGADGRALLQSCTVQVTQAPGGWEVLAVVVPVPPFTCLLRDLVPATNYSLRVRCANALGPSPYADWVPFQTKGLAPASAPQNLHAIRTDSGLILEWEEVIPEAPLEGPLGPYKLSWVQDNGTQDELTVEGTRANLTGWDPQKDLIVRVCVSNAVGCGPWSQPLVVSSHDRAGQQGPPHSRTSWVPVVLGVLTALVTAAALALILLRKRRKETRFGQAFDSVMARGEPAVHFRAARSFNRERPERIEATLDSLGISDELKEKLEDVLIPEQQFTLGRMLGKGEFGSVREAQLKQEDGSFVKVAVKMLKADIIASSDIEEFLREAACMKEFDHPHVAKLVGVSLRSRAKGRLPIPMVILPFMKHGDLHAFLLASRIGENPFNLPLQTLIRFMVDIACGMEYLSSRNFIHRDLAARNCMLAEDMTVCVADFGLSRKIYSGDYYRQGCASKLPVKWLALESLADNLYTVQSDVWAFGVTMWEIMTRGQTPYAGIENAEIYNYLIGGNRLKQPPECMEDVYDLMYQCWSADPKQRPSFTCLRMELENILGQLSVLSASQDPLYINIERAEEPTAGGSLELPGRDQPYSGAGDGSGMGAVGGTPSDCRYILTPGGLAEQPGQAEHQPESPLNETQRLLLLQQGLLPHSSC
The note with it: at 0.1 µM.

Assay [11] deals with T2, Tyrosine-protein kinase receptor TYRO3 (Homo sapiens). The settings on record: at 1 µM.
The target in assay [12] is Tyrosine-protein kinase Yes (Homo sapiens) (UniProt P07947). The settings on record: at 0.1 µM.
Assay [13] shares this target. The note with it: at 1 µM.
Assay [14] deals with T3, Tyrosine-protein kinase ZAP-70 (Homo sapiens) (UniProt P43403).
T3 sequence (whole entry): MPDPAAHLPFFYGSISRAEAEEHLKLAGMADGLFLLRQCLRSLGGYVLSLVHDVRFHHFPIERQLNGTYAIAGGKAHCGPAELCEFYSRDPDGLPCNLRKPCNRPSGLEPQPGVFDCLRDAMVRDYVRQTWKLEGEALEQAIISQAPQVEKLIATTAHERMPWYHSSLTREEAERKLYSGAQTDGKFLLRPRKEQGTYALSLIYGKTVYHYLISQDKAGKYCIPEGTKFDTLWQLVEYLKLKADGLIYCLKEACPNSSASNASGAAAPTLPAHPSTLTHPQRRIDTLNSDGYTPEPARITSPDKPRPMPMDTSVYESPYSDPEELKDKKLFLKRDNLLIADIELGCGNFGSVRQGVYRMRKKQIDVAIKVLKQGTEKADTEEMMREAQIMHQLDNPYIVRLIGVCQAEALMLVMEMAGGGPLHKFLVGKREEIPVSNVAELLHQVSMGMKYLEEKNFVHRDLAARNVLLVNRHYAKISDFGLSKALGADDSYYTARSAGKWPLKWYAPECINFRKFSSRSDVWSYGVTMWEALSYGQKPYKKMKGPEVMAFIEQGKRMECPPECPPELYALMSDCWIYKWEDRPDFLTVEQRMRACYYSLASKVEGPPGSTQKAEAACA
The settings on record: at 0.1 µM.

The target of assay [15] is T3, Tyrosine-protein kinase ZAP-70 (Homo sapiens). The note with it: at 1 µM.
The target in assay [16] is Serine/threonine-protein kinase B-raf (Homo sapiens) (UniProt P15056). The settings on record: at 0.1 µM.
Assay [17] shares this target. The settings on record: at 1 µM.
The subject of assay [18] is Serine/threonine-protein kinase B-raf (Homo sapiens), P15056 [V600E]. The note with it: at 0.1 µM.
For assay [19] the test system is unchanged. The note with it: at 1 µM.
Assay [20] deals with RAF proto-oncogene serine/threonine-protein kinase (Homo sapiens) (UniProt P04049). The note with it: at 0.1 µM.
Chain of RAF proto-oncogene serine/threonine-protein kinase (Homo sapiens) (P04049 whole entry): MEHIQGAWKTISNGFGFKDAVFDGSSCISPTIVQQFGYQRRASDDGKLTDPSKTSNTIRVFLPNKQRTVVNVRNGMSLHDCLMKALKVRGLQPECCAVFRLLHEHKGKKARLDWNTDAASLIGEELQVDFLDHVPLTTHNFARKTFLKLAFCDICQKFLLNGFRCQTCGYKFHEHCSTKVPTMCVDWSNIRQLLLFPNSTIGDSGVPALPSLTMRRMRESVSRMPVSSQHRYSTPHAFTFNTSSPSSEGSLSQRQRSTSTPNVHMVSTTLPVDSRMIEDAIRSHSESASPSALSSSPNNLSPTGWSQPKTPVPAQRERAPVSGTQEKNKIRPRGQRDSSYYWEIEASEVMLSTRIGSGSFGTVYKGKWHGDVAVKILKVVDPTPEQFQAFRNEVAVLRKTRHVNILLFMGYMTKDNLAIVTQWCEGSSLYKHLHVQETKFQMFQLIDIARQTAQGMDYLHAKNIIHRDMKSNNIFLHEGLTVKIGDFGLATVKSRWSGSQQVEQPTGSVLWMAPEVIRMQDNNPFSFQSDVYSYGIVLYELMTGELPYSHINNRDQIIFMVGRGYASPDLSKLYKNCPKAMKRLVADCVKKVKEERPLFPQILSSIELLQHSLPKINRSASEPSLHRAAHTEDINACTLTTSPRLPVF

Chain of Fibroblast growth factor receptor 4 (Homo sapiens) (P22455 22-802 limits assumed): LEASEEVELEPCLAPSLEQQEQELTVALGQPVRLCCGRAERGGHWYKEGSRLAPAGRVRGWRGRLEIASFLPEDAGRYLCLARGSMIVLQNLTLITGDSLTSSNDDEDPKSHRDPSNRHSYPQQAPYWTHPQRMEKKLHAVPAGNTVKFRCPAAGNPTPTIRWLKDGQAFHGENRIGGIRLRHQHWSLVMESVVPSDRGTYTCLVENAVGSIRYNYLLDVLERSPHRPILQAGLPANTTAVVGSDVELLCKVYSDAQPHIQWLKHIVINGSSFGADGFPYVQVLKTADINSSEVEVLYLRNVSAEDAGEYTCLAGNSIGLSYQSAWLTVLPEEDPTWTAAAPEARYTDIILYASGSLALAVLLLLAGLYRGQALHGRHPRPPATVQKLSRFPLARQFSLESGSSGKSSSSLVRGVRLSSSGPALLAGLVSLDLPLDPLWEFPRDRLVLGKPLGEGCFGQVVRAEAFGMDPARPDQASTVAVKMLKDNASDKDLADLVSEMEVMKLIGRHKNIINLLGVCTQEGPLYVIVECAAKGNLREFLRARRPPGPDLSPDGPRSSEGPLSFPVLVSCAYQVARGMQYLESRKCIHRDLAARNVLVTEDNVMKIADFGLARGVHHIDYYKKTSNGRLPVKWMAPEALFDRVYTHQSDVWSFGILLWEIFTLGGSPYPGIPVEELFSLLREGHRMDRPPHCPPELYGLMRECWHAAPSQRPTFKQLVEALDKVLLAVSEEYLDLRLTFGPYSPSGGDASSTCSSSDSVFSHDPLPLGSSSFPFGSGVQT
Chain of Tyrosine-protein kinase Fgr (Homo sapiens) (P09769 2-529 limits assumed): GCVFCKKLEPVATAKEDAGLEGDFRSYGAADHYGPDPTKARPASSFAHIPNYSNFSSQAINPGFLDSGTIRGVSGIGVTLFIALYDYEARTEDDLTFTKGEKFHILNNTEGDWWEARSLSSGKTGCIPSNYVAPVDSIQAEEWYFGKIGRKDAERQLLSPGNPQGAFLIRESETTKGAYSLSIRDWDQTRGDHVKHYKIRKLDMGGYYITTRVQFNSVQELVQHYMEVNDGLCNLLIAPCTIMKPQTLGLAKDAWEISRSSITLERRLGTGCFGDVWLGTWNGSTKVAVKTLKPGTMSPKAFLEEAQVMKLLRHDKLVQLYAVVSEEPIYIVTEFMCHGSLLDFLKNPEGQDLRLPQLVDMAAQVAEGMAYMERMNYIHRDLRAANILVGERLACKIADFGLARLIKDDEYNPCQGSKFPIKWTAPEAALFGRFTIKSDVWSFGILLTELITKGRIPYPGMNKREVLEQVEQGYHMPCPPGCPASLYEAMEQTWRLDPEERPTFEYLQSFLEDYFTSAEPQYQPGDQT
Chain of Non-receptor tyrosine-protein kinase TYK2 (Homo sapiens) (P29597 whole entry): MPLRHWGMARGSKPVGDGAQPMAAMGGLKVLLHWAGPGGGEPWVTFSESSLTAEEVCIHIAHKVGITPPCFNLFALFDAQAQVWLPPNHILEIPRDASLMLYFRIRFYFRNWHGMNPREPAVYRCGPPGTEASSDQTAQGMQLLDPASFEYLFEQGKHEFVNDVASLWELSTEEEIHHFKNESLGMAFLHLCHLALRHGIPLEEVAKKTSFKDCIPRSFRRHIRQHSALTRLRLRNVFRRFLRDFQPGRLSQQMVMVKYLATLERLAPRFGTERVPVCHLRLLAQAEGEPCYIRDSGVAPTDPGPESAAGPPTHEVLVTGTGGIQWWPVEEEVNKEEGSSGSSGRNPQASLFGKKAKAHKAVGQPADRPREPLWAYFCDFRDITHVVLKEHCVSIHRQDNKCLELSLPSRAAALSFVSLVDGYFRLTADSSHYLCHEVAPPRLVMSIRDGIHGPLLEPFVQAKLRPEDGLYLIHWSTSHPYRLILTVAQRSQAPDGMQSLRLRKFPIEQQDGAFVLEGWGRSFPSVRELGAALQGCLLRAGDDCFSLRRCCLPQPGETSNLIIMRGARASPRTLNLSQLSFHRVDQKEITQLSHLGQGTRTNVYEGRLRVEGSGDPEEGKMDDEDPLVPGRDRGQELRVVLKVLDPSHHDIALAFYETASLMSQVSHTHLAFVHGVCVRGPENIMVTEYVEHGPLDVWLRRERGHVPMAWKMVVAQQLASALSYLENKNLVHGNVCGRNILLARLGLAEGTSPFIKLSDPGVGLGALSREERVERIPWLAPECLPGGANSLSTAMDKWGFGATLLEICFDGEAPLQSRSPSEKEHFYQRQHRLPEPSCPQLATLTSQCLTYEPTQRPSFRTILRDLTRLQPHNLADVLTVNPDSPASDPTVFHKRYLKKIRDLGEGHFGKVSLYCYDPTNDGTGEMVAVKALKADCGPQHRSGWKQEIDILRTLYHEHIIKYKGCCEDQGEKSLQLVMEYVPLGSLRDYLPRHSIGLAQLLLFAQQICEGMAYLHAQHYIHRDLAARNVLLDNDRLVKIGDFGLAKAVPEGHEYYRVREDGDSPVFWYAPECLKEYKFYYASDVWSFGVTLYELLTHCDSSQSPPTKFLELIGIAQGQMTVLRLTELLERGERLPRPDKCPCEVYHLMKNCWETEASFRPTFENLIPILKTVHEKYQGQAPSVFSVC
Chain of Tyrosine-protein kinase Yes (Homo sapiens) (P07947 2-543 limits assumed): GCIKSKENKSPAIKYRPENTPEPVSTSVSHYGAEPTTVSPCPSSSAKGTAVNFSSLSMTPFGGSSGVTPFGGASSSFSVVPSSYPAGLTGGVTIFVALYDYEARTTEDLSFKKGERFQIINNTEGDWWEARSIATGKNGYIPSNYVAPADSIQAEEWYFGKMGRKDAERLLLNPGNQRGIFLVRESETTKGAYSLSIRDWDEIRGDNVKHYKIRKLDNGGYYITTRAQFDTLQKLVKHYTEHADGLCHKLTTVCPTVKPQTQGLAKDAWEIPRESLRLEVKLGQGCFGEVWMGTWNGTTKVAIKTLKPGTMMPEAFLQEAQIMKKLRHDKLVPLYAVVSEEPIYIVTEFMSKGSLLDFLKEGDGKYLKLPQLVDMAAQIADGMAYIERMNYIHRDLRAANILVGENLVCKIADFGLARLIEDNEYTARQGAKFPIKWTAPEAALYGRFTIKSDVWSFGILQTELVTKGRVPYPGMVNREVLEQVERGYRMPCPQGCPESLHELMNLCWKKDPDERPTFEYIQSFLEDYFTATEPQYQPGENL
Chain of Serine/threonine-protein kinase B-raf (Homo sapiens) (P15056 whole entry): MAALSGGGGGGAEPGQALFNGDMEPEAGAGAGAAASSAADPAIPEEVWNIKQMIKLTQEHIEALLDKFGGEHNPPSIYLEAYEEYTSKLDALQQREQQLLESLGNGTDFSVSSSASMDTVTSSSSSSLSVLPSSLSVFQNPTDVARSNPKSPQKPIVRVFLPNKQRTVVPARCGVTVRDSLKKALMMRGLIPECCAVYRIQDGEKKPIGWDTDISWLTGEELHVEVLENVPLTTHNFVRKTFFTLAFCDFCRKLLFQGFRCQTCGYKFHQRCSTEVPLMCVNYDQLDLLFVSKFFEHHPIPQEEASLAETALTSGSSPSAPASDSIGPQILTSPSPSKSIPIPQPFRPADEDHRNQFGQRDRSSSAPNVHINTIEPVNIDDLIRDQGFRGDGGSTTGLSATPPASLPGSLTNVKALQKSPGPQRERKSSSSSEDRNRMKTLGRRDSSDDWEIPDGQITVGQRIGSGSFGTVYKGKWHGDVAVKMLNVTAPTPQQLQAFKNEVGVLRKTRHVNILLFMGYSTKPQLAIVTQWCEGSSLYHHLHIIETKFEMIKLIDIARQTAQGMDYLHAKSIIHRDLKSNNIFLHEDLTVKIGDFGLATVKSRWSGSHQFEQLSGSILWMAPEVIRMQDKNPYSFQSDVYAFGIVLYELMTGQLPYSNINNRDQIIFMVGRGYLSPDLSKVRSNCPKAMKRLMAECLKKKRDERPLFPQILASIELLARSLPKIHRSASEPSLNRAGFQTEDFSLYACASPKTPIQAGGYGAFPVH
Chain of Serine/threonine-protein kinase B-raf (Homo sapiens), P15056 [V600E] (P15056 whole entry V600E): as the sequence (P15056 whole entry) above, with V600E counted along it

For `CCN(CC)S(=O)(=O)c1ccc(OC)c(Nc2ncc(-c3ccccc3)o2)c1`, the inhibition in assay [1] amounted to 3.57%; in [2], 10.4%; in assay [3], 38.8%; in assay [4] it was 7.45%; in assay [5] it was 30.6%; in [6] it was 10.2%. Moreover, the inhibition is 53.4% in [7]; 17.9% in assay [8]; 0.12% in assay [9]; 8.1% in assay [10]; 45.8% in [11]; 24.2% in [12]. Besides, the inhibition in assay [13] is 58.6%; in [14], 2.08%; in assay [15] it was -0.02%; in assay [16] it was 0.42%; in assay [17], 0.29%; in assay [18], -0.35%. Besides, the inhibition in assay [19] is 0.01%; in assay [20] it was 0.35%.
For `CCn1c(-c2nonc2N)nc2c(C#CC(C)(C)O)nc(OC[C@H](N)c3ccccc3)cc21`, the inhibition in assay [1] was 2.04%; in assay [2] it was 0.69%; in assay [3], 5.54%; in assay [4] it was 6.07%; in assay [5], 30.4%; in assay [6], 2.64%. Also, the inhibition in assay [7] is 2.43%; in [8], -0.59%; in assay [9] it was -3.88%; in [10], 0.23%; in assay [11] it was 1.88%; in assay [12] it was 2.49%. For the same molecule, the inhibition is 7.77% in [13]; 0.59% in [14]; -2.5% in assay [15]; 1.18% in assay [16]; 5.43% in assay [17]; 1.68% in assay [18]. Moreover, the inhibition was 2.41% in assay [19] and -2.29% in [20].
As to `CS(=O)(=O)CCNCc1coc(-c2ccc3ncnc(Nc4ccc(OCc5ccccc5)cc4)c3c2)c1`, the inhibition in assay [1] was 1.09%; in assay [2] it was 3.94%; in [3] it was 14.9%; in assay [4] it was 3.16%; in assay [5], 2.3%; in assay [6], 3.27%. In addition, the inhibition was 9.61% in assay [7]; -1.74% in [8]; 0.61% in assay [9]; 2.35% in assay [10]; 2.91% in assay [11]; 4.14% in assay [12]. Besides, the inhibition in assay [13] was found to be 26.2%; in assay [14] it was 1.16%; in assay [15], 2.06%; in assay [16], 3.09%; in assay [17] it was 6.31%; in assay [18] it was 3.49%. Further, the inhibition amounted to 3.25% in [19] and 2.12% in assay [20].
For the molecule `CC(=O)Nc1cccc(C#Cc2cncnc2Nc2ccc(OCc3cccc(F)c3)c(Cl)c2)c1`, the inhibition was 1.74% in assay [1]; 2.84% in [2]; 9.6% in assay [3]; 2.19% in assay [4]; 3.25% in assay [5]; 2.59% in assay [6]. Further, the inhibition in assay [7] is 2.38%; in [8], -3.37%; in assay [9], 0.26%; in [10], 3.62%; in assay [11] it was 0.81%; in [12], 1.2%. The inhibition worked out at 1.7% in [13]; 3.59% in assay [14]; 6.95% in [15]; 1.95% in [16]; 1.44% in assay [17]; 1.85% in [18]. Besides, the inhibition in assay [19] is 2.03%; in [20], 2.77%.
As to `CC1=C(C(=O)Nc2cc(Cl)c3[nH]ncc3c2)C(c2ccc(C(F)(F)F)cc2)CC(=O)N1` (stereo not given), the inhibition was 2.25% in assay [1]; 2.78% in assay [2]; 4.88% in assay [3]; -0.55% in assay [4]; -1.53% in assay [5]; 1.66% in assay [6]. Moreover, the inhibition in [7] was 3.1%; in [8], -4.83%; in assay [9] it was -1.04%; in [10], 3.7%; in assay [11], 5.41%; in assay [12] it was 6.96%. Moreover, the inhibition in assay [13] came out at 27.4%; in assay [14], 3.23%; in assay [15], 3.9%; in assay [16] it was 9.34%; in assay [17] it was 35.7%; in assay [18], 10.2%. Also, the figures for the inhibition in assay [19] and in assay [20] were 35.6% and 0.78%, respectively.
For the molecule `CCNC(=O)O[C@H]1CN[C@H](C#Cc2cc3ncnc(Nc4ccc(OCc5cccc(F)c5)c(Cl)c4)c3s2)C1`, the inhibition in [1] was -0.06%; in [2] it was 1.28%; in [3] it was 1.88%; in assay [4], 2.51%; in [5], 1.26%; in assay [6], 2.06%. In addition, the inhibition in assay [7] is 2.34%; in assay [8], 3.08%; in assay [9] it was -3.06%; in assay [10] it was 2.91%; in assay [11], 1.4%; in [12], 1.68%. In addition, the inhibition in assay [13] was -0.6%; in [14], -3.39%; in [15] it was -3.28%; in [16], 4.28%; in assay [17] it was 4.49%; in assay [18] it was 2.44%. The inhibition in assay [19] was 2.23%; in assay [20], -0.64%.
In the case of `Cc1ccc2c(-c3ccnc(Nc4ccccc4)n3)c(-c3ccc(F)cc3)nn2n1`, the inhibition in assay [1] amounted to 1.8%; in assay [2], 40.7%; in assay [3], 78.4%; in [4] it was 2.49%; in assay [5], 22.1%; in [6], 2.15%. For the same molecule, the inhibition was 4.21% in [7]; 3.24% in [8]; -1.64% in assay [9]; 3.56% in assay [10]; 25.6% in assay [11]; 58.4% in assay [12]. Further, the inhibition in assay [13] stood at 92.1%; in assay [14], 2.85%; in [15], 2.04%; in assay [16] it was 6.37%; in [17], 15.5%; in [18], 4.53%. Also, the inhibition is 13% in [19] and -2.73% in assay [20].
